Assay results reported in ChEMBL document CHEMBL3988442, “University of Dundee, Small-Polar-MMV Screening Library” (2021).
The whole screen tested about 48,000 compounds, of which about 13,000 (27%) showed an effect of 50% or more. The list shows a part of the results.

test system: Wolbachia pipientis; assay: Anti-Wolbachia Cell-Based Screen; assay type: functional; design: scale not given: in the data most compounds retested in dose-response had high values; conditions: 5 µM

First: COc1ccc(CN(C)CC2CCCN2c2cccnn2)cc1F (stereo not drawn)
Second: CN(Cc1cccc(C(N)=O)c1)CC1CCCN1c1cccnn1 (stereo not drawn)
The “Percent Effect” value of the first is lower: 12.57% for the first, 103.6% for the second.

Compared with `CN(Cc1cnn(-c2ccccc2)n1)CC1CCCN1c1cccnn1` (stereo not drawn), `CN(Cc1nc(N)c2ccccc2n1)CC1CCCN1c1cccnn1` (stereo not drawn) is lower in “Percent Effect” value: 15.2% for the first, -0.6342% for the second.

First: Cc1cnc(CN(C)CC2CCCN2c2cccnn2)cn1 (stereo not drawn)
Second: CN(Cc1cnn(C)c1)CC1CCCN1c1cccnn1 (stereo not drawn)
The “Percent Effect” value of the first is lower: -5.64% for the first, 108.8% for the second.

Going from `CN(Cc1ccc(-n2cccn2)cc1)CC1CCCN1c1cccnn1` (stereo not drawn) to `CN(Cc1cccnc1)CC1CCCN1c1cccnn1` (stereo not drawn), the “Percent Effect” value falls from 115.9% to -2.765%.

Compared with `CN(Cc1ccc(-n2cccn2)cc1)C[C@@H]1CCCN2CCCC[C@H]12`, `CN(CCc1ccncc1)CC1CCCN1c1cccnn1` (stereo not drawn) is higher in “Percent Effect” value: 18.72% for the first, 116.4% for the second.

Compared with `Cc1noc(C)c1CN(C)CC1CCCN1c1cccnn1` (stereo not drawn), `Cc1nnc(CN(C)CC2CCCN2c2cccnn2)o1` (stereo not drawn) is lower in “Percent Effect” value: -0.05919% for the first, -3.082% for the second.

Going from `CCCOc1cccc(NC(=O)NC2CCc3nc(C)nn3C2)c1` (stereo not drawn) to `Cn1cc(C(=O)Nc2cccc(F)c2)ccc1=O`, the “Percent Effect” value rises from -22.59% to 0.158%.

Going from `Cc1cc(N(C)Cc2ncc[nH]2)nc(-c2ccccc2)n1` to `CC(C)Cc1ncc2c(n1)CN(C(=O)c1ccc(Cn3ccnc3)o1)C2`, the “Percent Effect” value falls from 4.008% to -18.35%.

First: CCOCCn1nc(C)cc1C(=O)N1CC[C@](C)(O)C(C)(C)C1
Second: CCn1cc(CN2CCCN(C(=O)CCn3cc(C)cn3)CC2)cn1
The “Percent Effect” value of the first is lower: 2.862% for the first, 86.19% for the second.

First: O=C(Nc1cccnc1)[C@H]1CN(Cc2ccccn2)C[C@H]2OCC[C@@H]12.O=C(O)C(F)(F)F.O=C(O)C(F)(F)F
Second: C[C@H]1CN(C)C[C@@]12COCCN(C(=O)Cc1ccccc1)C2.O=C(O)C(F)(F)F
The “Percent Effect” value of the first is lower: -14.96% for the first, 7.732% for the second.

Compared with `O=C1CCCN1C1CCN(S(=O)(=O)CCOc2ccc(F)cc2)CC1`, `O=C(NCc1ccc(N2CCCC2)nc1)N1CCc2sccc2C1` is lower in “Percent Effect” value: 0.4633% for the first, -1.896% for the second.

First: CN(CC(=O)Nc1ccncc1)CC1CCCN1c1cccnn1 (stereo not drawn)
Second: CN(Cc1ncc(C(C)(C)C)o1)CC1CCCN1c1cccnn1 (stereo not drawn)
The “Percent Effect” value of the first is lower: 2.636% for the first, 16.2% for the second.

Compared with `CC(c1ccccc1Cl)N(C(=O)CSCC(N)=O)C1CC1` (stereo not drawn), `O=C(NCc1nnc2n1CCCC2)N1CCc2ccccc2C1` is higher in “Percent Effect” value: -12.69% for the first, 5.135% for the second.

Going from `CC(NCc1nnc2n1CCCC2)C(=O)N1CCc2sccc2C1` (stereo not drawn) to `O=C(NCc1nnc2n1CCCC2)N1CCc2sccc2C1`, the “Percent Effect” value rises from 124.2% to 127.9%.

Going from `CC(NCc1nnc2n1CCCC2)c1nc(-c2cccs2)no1` (stereo not drawn) to `O=C(NCc1nnc2n1CCCCC2)N1CCc2sccc2C1`, the “Percent Effect” value rises from -0.8773% to 8.039%.

Going from `CC(C)NC(=O)C1CCN(C(C)C(=O)N2CCc3sccc3C2)CC1` (stereo not drawn) to `O=C(NCc1nnc2n1CCC2)N1CCc2sccc2C1`, the “Percent Effect” value rises from -8.464% to 90.24%.

Compared with `O=C(NCc1nnc2n1CCCCC2)N1CCc2ccccc2C1`, `O=C(NCc1nnc2n1CCCCC2)N1CCC2(CCCCC2)C1` is lower in “Percent Effect” value: 97.78% for the first, -0.2574% for the second.

Compared with `O=C(NCc1nnc2n1CCC2)N1CCC2(CCCCC2)CC1`, `CCn1cc(CN2CCCN(C(=O)C3(C#N)CCCCC3)CC2)cn1` is lower in “Percent Effect” value: 10.88% for the first, -13.94% for the second.

First: O=C(NCc1nnc2ccccn12)N1CCc2sccc2C1
Second: CCn1cc(CN2CCCN(C(=O)CCc3ccccc3)CC2)cn1
The “Percent Effect” value of the first is lower: -3.483% for the first, 96.36% for the second.

Compared with `CCC(=O)c1ccc(OCC(=O)NC(C)Cc2cc(C)n[nH]2)cc1` (stereo not drawn), `CCn1ccnc1CN1C[C@@H](NC(=O)C2CC2)[C@H](c2ccc(C)cc2)C1` is higher in “Percent Effect” value: -9.204% for the first, -6.865% for the second.

Compared with `CC(C)NC(=O)N1CCN(S(=O)(=O)C2CC2)CC2(CNC(=O)C2)C1` (stereo not drawn), `Cc1[nH]ccc1C(=O)N[C@H]1CN(S(C)(=O)=O)C[C@@H]1C1CC1` is lower in “Percent Effect” value: 10.45% for the first, 3.151% for the second.

Going from `CCn1cc(CN2CCCN(C(=O)CCCn3cncn3)CC2)cn1` to `CCn1cc(CN2CCCN(C(=O)CCc3cnn(C)c3)CC2)cn1`, the “Percent Effect” value rises from 2.568% to 103.4%.

Going from `Cn1cc(CCC(=O)N2CCN(Cc3ccncc3)CC2)cn1` to `CCn1cc(CN2CCCN(C(=O)CCc3ccncc3)CC2)cn1`, the “Percent Effect” value falls from -1.736% to -3.575%.

Going from `CCn1cc(CN2CCCN(C(=O)CCN3CCCC3=O)CC2)cn1` to `CCn1cc(CN2CCCN(C(=O)C3=NN(C)C(=O)CC3)CC2)cn1`, the “Percent Effect” value falls from 112.3% to 3.458%.

Going from `CCn1cc(CN2CCCC3(CCC(=O)N(CCC(C)C)C3)C2)cn1` (stereo not drawn) to `CCn1cc(CN2CCCN(C(=O)CCc3nccs3)CC2)cn1`, the “Percent Effect” value rises from -5.478% to 73.27%.

Compared with `OCC1(O)CCN(c2ncccc2C(F)(F)F)CC1`, `CCn1cc(CN2CCCN(C(=O)CCc3cccs3)CC2)cn1` is higher in “Percent Effect” value: 1.862% for the first, 101.9% for the second.

With `CC(=O)N1CCC(C(=O)N2CCOC(CC3CCCCC3)C2)CC1` (stereo not drawn) the “Percent Effect” value was -4.464%.
